Measurements: PubChem BioAssay AID504339 (National Center for Advancing Translational Sciences (NCATS), 2011)
The campaign covered roughly 390,000 compounds. About 17,000 (4.4%) were called active. Another 8% or so got no clear call; they are omitted. Only a selection was taken, and actives are over-represented in it overall. Values without a mark were called inactive. Calls follow the shape of the dose curve; as a rule, active = well fitted inhibition curve with a large enough effect; inconclusive = small, poorly fitted or top-dose-only effect; inactive = no such curve, though single readings can be large or run the other way.

These molecules were tested against Lysine-specific demethylase 4A (Homo sapiens) (UniProt O75164) (assay: qHTS Assay for Inhibitors of JMJD2A-Tudor Domain). Settings: AlphaScreen JMJD2A-Tudor / H3K4me3 peptide binding; series mostly up to 114 µM; activity change, negative = inhibition: at the top concentration.
Description: JMJD2A is a jumonji-domain-containing lysine demethylase that uses Fe(II) together with 2-OG to effect oxidative demethylation of histones. Methylation is one of many […] modification that affect epigenetic transcription. […] It is proposed that the functions of JmjD2A binding to the histones, is to maintain marks after they are installed and to spread the modifications by […], establishing a self-propagating cycle for rapid methylation over a large area of chromatin. […] Thus, small molecule targeting of the JMJD2A-tudor domain interaction with its target methylhistone mark is expected to enable sophisticated experiments probing the fine regulatory pathways leading to selective demethylation of a given methyllysine locus based on the methylation state of adjacent histone marks. A quantitative high throughput AlphaScreen has been developed to identify small molecule inhibitors based on a protocol published by NCGC and SGC [4].
Although AlphaScreen has significant advantages with its utility in a variety of epigenetic target assays, the primary screening data provided in this deposition should be used with caution due to the prevalence of screening artifacts. The top compound concentration tested was high (>100uM) in this assay, which increases number of actives and potential artifacts. An AlphaScreen counterscreen is highly recommended to be run against any putative actives to eliminate non-specific artifacts. Alternatively, one can use other AlphaScreen assays in PubChem to filter out promiscuous hits.
[1] Lee, J. et al. Distinct binding modes specify the recognition of methylated histone H3K4 and H4K20 by JMJD2A-tudor. Nat Struct Mol Biol. 15(1); 109-11. 2008. PMID: 18084306
[2] Yasgar, et al. Compound Management for Quantitative High-Throughput Screening. JALA. 2008 Apr;13(2):79-89. PMID: 18496600
[3] Inglese, et al. Quantitative high-throughput screening: a titration-based approach that efficiently identifies biological activities in large chemical libraries. Proc Natl Acad Sci. 1;103(31):11473-8. 2006. PMID: 16864780
[4] Quinn et al. A homogeneous method for investigation of methyl-dependent protein-protein interactions in epigenetics. Nucleic Acids Res., 38(2):e11. 2010. PMID: […]
[5] Baell,Holloway. New substructure filters for removal of pan assay interference compounds (PAINS) from screening libraries and for their exclusion in bioassays. J Med Chem. 53(7):2719-40. 2010. PMID: 20131845
NIH Molecular Libraries Probe Production Network [MLPCN]
NIH Chemical Genomics Center [NCGC]
Structural Genomics Consortium (SGC)
To each well of a 1,536w plate, 2ul of JMJD2A-Tudor (final 100nM) and 1ul biotinylated histone peptide methylated at Lys4 [b-H3(1-18)K4me3] (final 50nM) were added in 1x PBS buffer, pH 7.4, containing 0.01% Tween-20, using a nanoliter dispenser. Formation of a protein-peptide complex proceeded at room temperature for 30 min. A Kalypsys pin-tool transferred 23nl of library compound solution in DMSO to each well. Following a 30 min incubation of the protein-peptide complex with compounds at room temperature, a mixture of 40 µg/mL each streptavidin-coated donor and nickel chelate acceptor AlphaScreen beads (final 10 µg/mL) was added in a 1ul dispense for a final volume of 4ul, followed by a brief centrifugation (1000 rpm, 1 min). Plates were incubated protected from the light for 20 min at room temperature. Microplates were then read on an EnVision multilabel plate reader using the 1,536 plate HTS AlphaScreen aperture (excitation time 80 ms, measurement time 240 ms).
% is scaled to controls: 0 for no effect and ±100 for the full control effect; potency is read from the fitted curve at half-maximal effect.
Also: nearly all actives have a fitted effect of over 50% in size.

Chain of Lysine-specific demethylase 4A (Homo sapiens) (O75164 whole entry, looked up, the tested form may be a part): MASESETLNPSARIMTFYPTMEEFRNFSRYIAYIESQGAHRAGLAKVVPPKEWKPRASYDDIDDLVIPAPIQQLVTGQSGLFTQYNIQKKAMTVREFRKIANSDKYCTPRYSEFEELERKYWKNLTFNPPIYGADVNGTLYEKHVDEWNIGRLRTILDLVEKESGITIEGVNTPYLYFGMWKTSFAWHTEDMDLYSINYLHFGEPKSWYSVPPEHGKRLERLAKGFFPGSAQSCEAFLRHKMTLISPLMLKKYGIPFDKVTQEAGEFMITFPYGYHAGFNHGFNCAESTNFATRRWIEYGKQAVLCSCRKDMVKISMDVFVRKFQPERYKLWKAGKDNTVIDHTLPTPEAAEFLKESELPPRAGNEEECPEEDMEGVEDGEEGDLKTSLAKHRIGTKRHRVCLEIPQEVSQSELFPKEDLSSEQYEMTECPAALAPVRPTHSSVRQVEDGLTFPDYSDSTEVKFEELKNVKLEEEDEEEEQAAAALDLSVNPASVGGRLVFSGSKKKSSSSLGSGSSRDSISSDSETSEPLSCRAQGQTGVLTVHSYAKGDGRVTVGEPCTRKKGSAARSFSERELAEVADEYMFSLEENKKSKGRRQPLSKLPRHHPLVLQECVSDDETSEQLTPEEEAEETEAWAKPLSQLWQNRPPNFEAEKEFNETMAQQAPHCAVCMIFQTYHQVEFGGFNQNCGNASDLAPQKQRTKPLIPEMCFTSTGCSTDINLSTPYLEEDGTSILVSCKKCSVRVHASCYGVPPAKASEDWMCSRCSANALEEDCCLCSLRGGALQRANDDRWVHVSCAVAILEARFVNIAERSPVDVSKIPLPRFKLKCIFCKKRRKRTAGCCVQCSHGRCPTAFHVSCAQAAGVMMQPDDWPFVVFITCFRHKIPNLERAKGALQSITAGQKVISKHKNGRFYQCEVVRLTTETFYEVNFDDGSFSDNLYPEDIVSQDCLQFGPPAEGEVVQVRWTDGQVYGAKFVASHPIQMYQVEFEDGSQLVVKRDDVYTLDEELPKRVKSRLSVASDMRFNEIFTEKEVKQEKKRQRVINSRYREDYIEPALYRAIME

SMILES	activity change, negative = inhibition	Potency
CCOC(=O)c1c(C)[nH]c(C)c1S(=O)(=O)NCC(=O)NCc1cccc(C)c1	-9.42%	–
COCCNS(=O)(=O)c1cc(-c2nn3c(C)nnc3c3ccccc23)ccc1C	-10.4%	–
COc1ccc(-c2nc3ccccc3n2CCC(C)C)cc1OC	0.744%	–
CSc1nnc(SCc2nc3sc(C(=O)O)c(C)c3c(=O)[nH]2)s1	–	12.6 µM (active)
CCOc1ccc(NC(=O)c2cc(S(=O)(=O)N3CCCC3)c[nH]2)cc1	–	inactive
CCc1ccccc1NC(=O)CSc1nc(C)c(C(=O)Nc2ccccc2)c(-c2ccc(Cl)cc2)c1C#N	-16.3%	–
CCOc1ccc2nc(/N=C/c3nc(-c4ccccc4)oc3O)sc2c1	0.641%	–
Cc1ccc(S(=O)(=O)N2CC(=O)Nc3ccccc32)cc1C	-9.3%	–
O=C(c1ccc(S(=O)(=O)NCc2ccco2)cc1)N1CCN(c2ccccc2)CC1	-30.3%	–
COc1ccc(NC(=O)C(=O)NCc2ccco2)cc1	-10.1%	–
Cc1cccc(NC(=O)c2ccc(F)c(S(=O)(=O)N(C)C3CCCCC3)c2)c1	-12.2%	–
Oc1c(C=Nc2cccc3nsnc23)ccc2ccccc12	–	89.1 µM (active)
CC(=O)N1c2ccccc2CC1C(=O)N1CCN(c2ccc(F)cc2)CC1 (stereo not drawn)	-11.9%	–
COc1cc(C=NNC(=O)c2cccnc2)ccc1OC(=O)c1ccccc1F	-20.1%	–
CCOc1ccc(C2c3[nH]c4ccccc4c3CCN2Cc2cccn2-c2ncccn2)cc1 (stereo not drawn)	–	44.7 µM (active)
O=C(C1=C(O)C(=O)N(Cc2ccccc2)C1c1cccnc1)c1ccco1 (stereo not drawn)	-11%	–
CC1CCN(c2ccc(C(=O)Nc3nnc(C4CC4)s3)cc2[N+](=O)[O-])CC1	-29.4%	–
O=C(O)/C(=C/c1cccnc1)NC(=O)c1ccccc1	-6.62%	–
CCCCCn1c(=O)[nH]c2cc(C(=O)Nc3cc(C)cc(C)c3)ccc2c1=O	-7.85%	–
CCOc1cc(-c2nnc(SCC(=O)NC3CCCCC3)nc2-c2ccc(OC)c(OCC)c2)ccc1OC	-35%	–
CCc1ccc(CNC(=O)C2CCN(c3nn4cc(-c5ccc(F)cc5)nc4s3)CC2)cc1	1.65%	–
Cc1ccc(C)c(Cn2c(CCCNC(=O)C3CCCCC3)nc3ccccc32)c1	-1.01%	–
Cn1nnnc1SCCCNCc1ccc(Cl)cc1	5.96%	–
Cc1ccc(C2=C/C(=C\c3cccnc3)C(=O)O2)cc1	-18.6%	–
CCc1cc(C(=O)c2ccc(OC)cc2)c(NC(=O)CN2CCN(C)CC2)s1	-35.7%	–

SMILES	activity change, negative = inhibition	Potency
Cc1cc(C)nc(N(C#N)CC(=O)Nc2ccccc2)n1	-7.56%	–
O=C(CSc1nnc(COc2ccc(Cl)cc2)n1Cc1ccco1)N1CCNC1=O	-15.4%	–
CC1CCCC(NC(=O)CSc2nccn2C)C1C (stereo not drawn)	-21.8%	–
CCc1c(C)sc(NC(=O)C2c3ccccc3Oc3ccccc32)c1C(=O)OC(C)C	4.47%	–
COc1cnc(-c2ccccn2)nc1Oc1ccc(C(C)(C)C)cc1	–	31.6 µM (active)
COc1ccc(CCCc2nnc(SCc3nc4ccccc4c(=O)[nH]3)n2C)cc1	–	15.8 µM (active)
Cc1nn(-c2nc(-c3ccccc3)cc(C(F)(F)F)n2)c(C)c1Cl	33.8%	–
CN(Cc1ccccc1)S(=O)(=O)c1ccc(F)c(C(=O)Nc2cccc(Cl)c2Cl)c1	-7.03%	–
CC(=O)Nc1ccc(S(=O)(=O)N2CCN(C3CCCCCCC3)CC2)cc1	-30.2%	–
CN(Cc1cccc2ncccc12)C(=O)CC1C(=O)NCCN1Cc1ccc(F)cc1 (stereo not drawn)	-4.9%	–
COc1ccc(N2CCN(C(=O)CNC(=O)c3ccc(Br)o3)CC2)cc1	-12.5%	–
Cc1ccc2nc3c(cc(C(=O)NC4CCCCC4)c(=N)n3C(C)C)c(=O)n2c1	-7.61%	–
CC(=O)Nc1cccc(NC(=O)CSc2nccn2Cc2ccc3c(c2)OCO3)c1	-21%	–
C=CC1=C(C(=O)O)N2C(=O)[C@@H](NC(=O)/C(=N/OCC(=O)O)c3csc(N)n3)[C@H]2SC1	–	25.1 µM (active)
Cc1ccc(Cl)cc1NC(=O)NC1COc2ccccc2C1 (stereo not drawn)	-16.9%	–
CCOC(=O)c1ccc(NC(=O)Cn2c(=O)n(-c3ccc(C)cc3)c(=O)c3c2cnn3C)cc1	-6.14%	–
S=c1[nH]nc(-c2ccncc2)n1/N=C/c1ccccc1Cl	–	3.16 µM (active)
FC(F)(F)c1ccc(-n2cn[nH]c2=S)cc1	–	8.91 µM (active)
Cc1cccc(NC(=O)CSc2nc3c(oc4ccccc43)c(=O)n2-c2ccc(F)cc2)c1	-0.727%	–
COc1ccnc(Oc2ccccc2)c1-c1ncn[nH]1	-8.7%	–
CC(C)c1cc(N=O)cc(C(C)C)c1O	-24.3%	–
O=[N+]([O-])c1ccccc1OCCCCN1CCCCC1	-20.3%	–
O=C(c1ccc(CSc2ccccc2)cc1)N1CCCCCC1	-5.41%	–
O=[S+]([O-])(c1ccc2c(c1)OCCO2)N1CCN([S+](=O)([O-])c2c(Cl)cc(Cl)cc2Br)CC1	-18.5%	–
Cc1ccc(-c2nc3ccccn3c2Nc2c(C)cccc2C)o1	–	50.1 µM (active)

SMILES	activity change, negative = inhibition	Potency
COc1ccc(C2C(C#N)=C(N)Oc3n[nH]c(C)c32)cc1CN1CCN(c2ccc(F)cc2)CC1 (stereo not drawn)	–	44.7 µM (active)
CC(=O)OC(COc1ccc(F)cc1)Cn1cnc2ccccc21 (stereo not drawn)	–	79.4 µM (active)
COc1ccc(Nc2ccc3ccccc3c2)cc1	–	56.2 µM (active)
CCOC(=O)C1(C)NC(c2ccco2)C2C(=O)N(c3ccccc3)C(=O)C21 (stereo not drawn)	-18.4%	–
COc1ccc(-c2cc(=O)oc3cc(OCC(=O)N[C@@H](Cc4c[nH]c5ccccc45)C(=O)O)ccc23)cc1	-31.3%	–
Cn1ccc2cc(S(=O)(=O)N3CCCC(C(=O)NCc4ccccc4F)C3)ccc21 (stereo not drawn)	-11.2%	–
CCOc1ccccc1CNC(=O)C1CCCN(S(=O)(=O)c2ccc3c(ccn3C)c2)C1 (stereo not drawn)	-24%	–
O=C(CCC1N=C2c3ccccc3N=C(SCc3ccccc3F)N2C1=O)NCCc1ccccc1 (stereo not drawn)	-18%	–
O=c1c2cccnc2n(Cc2cccc(F)c2)c(=O)n1Cc1ccccc1Cl	7.27%	–
COc1cc(C(=O)NCC(c2ccc(Cl)cc2)N2CCOCC2)cc(OC)c1OC (stereo not drawn)	1.32%	–
CCCn1c2ccccc2c2cnn(CC(=O)N3CCCC(C(=O)OCC)C3)c(=O)c21 (stereo not drawn)	–	79.4 µM (active)
Cc1cccc(NC(=O)N2CCC(CN3CCc4ccccc4C3)CC2)c1C	0.66%	–
Cn1c(SCC(=O)N2CCCC2)nnc1-c1ccc2c(c1)OCO2	-0.758%	–
COc1ccc(OC)c(Nc2nc3ccccc3n3cnnc23)c1	-5.88% [at 11.4 µM]	–
COc1ccc(Cn2ccnc2SCC(=O)NCc2ccco2)cc1	-26.8%	–
Cc1c(-c2nc(-c3ccc4c(c3)OCO4)no2)nnn1-c1ccc(Br)cc1F	-11.4%	–
COc1ccc(-c2nc(=N)sn2-c2ccccc2)cc1	–	5.62 µM (active)
CCOC(=O)c1cnc2c(C)cc(Cl)cc2c1NCCc1ccc(OC)c(OC)c1	-1.04%	–
CCn1c(CN2CCC(C)CC2)nc2cc(NC(=O)c3ccccc3[N+](=O)[O-])ccc21	-18.9%	–
CCC(C)c1ccc2oc(-c3ccc(NC(=O)c4cc5ccccc5o4)cc3)nc2c1 (stereo not drawn)	-14.5%	–
CCc1nnc(SCC(=O)Nc2cc(OC)ccc2OC)nc1CC	-0.649%	–
O=C(NNC(=O)c1ccc(-c2ccccc2)cc1)Nc1ccccc1	-2.1%	–
O=c1[nH]c2cc(Br)ccc2n2cccc12	0.336%	–
COc1ccc(Cl)cc1NC(=O)CSc1nc(=O)[nH]c2c1CCCC2	-2.27%	–
Cc1ccc(C)c(N2CCN(C(c3ccccc3)c3nnc(-c4ccccc4)o3)CC2)c1 (stereo not drawn)	-24.7%	–

SMILES	activity change, negative = inhibition	Potency
CC(C)c1ccc2oc(-c3cc(NC(=O)c4cccs4)ccc3Cl)nc2c1	-2.99%	–
COc1cccc(-c2nc(S(=O)(=O)c3ccc(C)cc3)c(NCc3ccccc3)o2)c1	-30.1%	–
Cc1ccc(C(=O)Nc2c(C(=O)NC(C)(C)C)oc3ccccc23)cc1	6.8%	–
Cc1ccc(NC(=S)N(CCCN2CCC(C)CC2)Cc2ccco2)cc1	-28.5%	–
Cc1cccc(-n2c(C)cc(/C=N/NC(N)=S)c2C)c1	–	56.2 µM (active)
COc1ccc(C(=O)NNC(=O)c2cc(C)[nH]n2)cc1	-4.35%	–
COc1cc(/C=C2\Oc3ccc(C#Cc4ccc(O)cc4)cc3C2=O)cc(OC)c1	–	89.1 µM (active)
CCN(CCCNC(=O)c1cc(Nc2ccc(OC)cc2)nc2ccccc12)c1cccc(C)c1	-27%	–
O=[N+]([O-])c1ccc(N(CCO)Cc2ccccc2)c([N+](=O)[O-])c1	-35.1%	–
Cc1ccc(NC(=O)C(Cc2ccccc2)NS(=O)(=O)c2ccc3c(c2)oc(=O)n3C)cc1C (stereo not drawn)	-19.5%	–
COc1ccc(OCCn2ccnc2C)cc1	–	1 µM (active)
COc1cc(/C=C/C(=O)OCC(=O)N2CCOCC2)ccc1OCC#N	–	50.1 µM (active)
Oc1c(CN2CCN(c3ccc(F)cc3)CC2)cc(Cl)c2cccnc12	–	25.1 µM (active)
C=CC(=O)Nc1ccc(Nc2ccnc(Nc3ccc(N4CCN(C)CC4)cc3)n2)cc1	–	31.6 µM (active)
Cc1cccc(N2CCN(C(=O)CCn3c(=O)c4cccn4c4cccnc43)CC2C)c1 (stereo not drawn)	-33.3%	–
COC(=O)c1cc(NC(=O)CCc2c(C)nc3c4c(C)cc(C)nc4nn3c2C)cc(C(=O)OC)c1	-13.2%	–
O=C(NCCCn1ccnc1)C(=O)NCC1OCCN1S(=O)(=O)c1cc(F)ccc1F (stereo not drawn)	–	39.8 µM (active)
O=C(c1ccc2c(c1)N(Cc1ccccc1F)C(=O)c1ccccc1S2(=O)=O)N1CCOCC1	-8.08%	–
O=C(Nc1ccc(N2CCCC2=O)cc1)c1cncc(Br)c1	4.17%	–
CC(C)(C)OC(=O)C1=C(CO)CS[C@@H]2[C@H](NC(=O)Cc3ccccc3)C(=O)N12	-6.16%	–
CCN(CC)c1ccc(/C=N/NC(=O)c2cnccn2)c(O)c1	-20.4%	–
CCn1c2ccccc2c2cc(NC(=O)C/C(C)=N/NC(=O)c3ccccc3N)ccc21	-20.1%	–
CCN1/C(=C/C(=S)Nc2ccccc2)Sc2ccccc21	–	50.1 µM (active)
